What all share (parameters): scale not given: direction of the effect not stated beside the values
Experiment [1] has as its target Protein translocase subunit SecA (Escherichia coli (strain K12)) (UniProt P10408). Nature of the experiment: Assay to Identify E. coli SecA ATPase Inhibitors. The conditions noted are these: 30 µM. In kind it is functional.
For experiment [2], the target named is T1, Ubiquitin-activating enzyme e1, putative (Leishmania donovani (strain BPK282A1)) (UniProt E9BSI1).
T1 sequence (whole entry): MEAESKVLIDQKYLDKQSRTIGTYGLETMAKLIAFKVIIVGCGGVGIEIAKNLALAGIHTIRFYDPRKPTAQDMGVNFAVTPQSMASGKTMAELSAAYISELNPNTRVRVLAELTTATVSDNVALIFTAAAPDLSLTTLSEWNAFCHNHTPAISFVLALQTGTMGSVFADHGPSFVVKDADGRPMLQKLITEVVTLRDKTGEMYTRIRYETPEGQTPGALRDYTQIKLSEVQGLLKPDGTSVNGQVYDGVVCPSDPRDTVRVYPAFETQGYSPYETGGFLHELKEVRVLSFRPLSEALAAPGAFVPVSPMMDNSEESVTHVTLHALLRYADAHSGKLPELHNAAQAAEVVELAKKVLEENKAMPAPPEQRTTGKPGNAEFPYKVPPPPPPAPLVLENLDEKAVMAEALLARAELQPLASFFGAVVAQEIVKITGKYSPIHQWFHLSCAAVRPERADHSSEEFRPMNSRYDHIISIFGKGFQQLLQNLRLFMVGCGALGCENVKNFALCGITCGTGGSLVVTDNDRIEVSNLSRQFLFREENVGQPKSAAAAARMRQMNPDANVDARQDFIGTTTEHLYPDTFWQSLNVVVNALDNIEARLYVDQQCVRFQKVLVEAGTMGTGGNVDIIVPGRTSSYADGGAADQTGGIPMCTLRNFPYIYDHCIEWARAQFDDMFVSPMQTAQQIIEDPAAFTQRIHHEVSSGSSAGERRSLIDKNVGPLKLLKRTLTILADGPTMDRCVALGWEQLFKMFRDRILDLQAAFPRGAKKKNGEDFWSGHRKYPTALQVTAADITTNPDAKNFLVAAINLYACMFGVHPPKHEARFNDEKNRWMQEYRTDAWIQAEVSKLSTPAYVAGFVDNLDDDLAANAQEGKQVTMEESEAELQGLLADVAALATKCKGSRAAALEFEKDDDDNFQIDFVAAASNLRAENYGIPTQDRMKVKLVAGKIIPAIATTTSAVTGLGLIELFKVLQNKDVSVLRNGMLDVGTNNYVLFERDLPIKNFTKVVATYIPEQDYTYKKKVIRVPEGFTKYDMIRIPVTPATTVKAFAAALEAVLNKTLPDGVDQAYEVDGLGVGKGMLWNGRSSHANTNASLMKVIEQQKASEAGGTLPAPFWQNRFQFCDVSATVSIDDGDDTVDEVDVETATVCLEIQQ
Put plainly: Leishmania donovani Ubiquitin Activating Enzyme (LdE1). It counts as functional. The note with it: 30 µM.

Experiment [3] has as its target AMP-activated protein kinase, AMPK (Homo sapiens) (UniProt P54646+O43741+P54619+Q9UGJ0+Q9Y478+Q13131+Q9UGI9). Put plainly: AMP-dependent Kinase enzyme assay. An in vitro enzyme assay that detects ADP turnover that is directly proportional to AMPK activity. This uses naive AMPK that is activated during the assay with MK-8722. In kind it is functional. The note with it: 30 µM.

Experiment [4] has as its target Sialic acid-binding Ig-like lectin 9 (Homo sapiens) (UniProt Q9Y336). Nature of the experiment: Hs-Siglec9 ALPHAscreen SOP 20170721. The conditions noted are these: 10 µM. A general note: Bead proximity is the source of the signal in Alpha formats.
For a further experiment, the system named is Trypanosoma cruzi. Nature of the experiment: Trypanosoma cruzi phosphomannomutase and mannose-1-phosphate guanylyltransferase assay. In kind it is functional. The note with it: 10 µM.
For experiment [5], the target named is T2, Arginase-2, mitochondrial (Homo sapiens) (UniProt P78540).
T2 sequence (whole entry): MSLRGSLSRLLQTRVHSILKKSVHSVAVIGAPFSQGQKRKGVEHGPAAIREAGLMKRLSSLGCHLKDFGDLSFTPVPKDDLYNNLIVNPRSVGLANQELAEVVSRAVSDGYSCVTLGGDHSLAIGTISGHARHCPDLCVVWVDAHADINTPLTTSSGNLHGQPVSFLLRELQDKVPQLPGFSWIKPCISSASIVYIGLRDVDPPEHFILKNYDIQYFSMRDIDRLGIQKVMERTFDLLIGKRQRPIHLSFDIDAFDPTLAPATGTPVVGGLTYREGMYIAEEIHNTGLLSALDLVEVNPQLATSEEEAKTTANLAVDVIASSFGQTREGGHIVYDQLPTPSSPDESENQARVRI
Nature of the experiment: in vitro enzyme assay to detect the production of urea directly proportional to the activity of Arginase II. Also: in the data most compounds retested in dose-response had high values. In kind it is functional. The conditions noted are these: 33.3 µM.

Experiment [6] deals with T3, Proteasome subunit beta (Trypanosoma cruzi) (UniProt O96673).
T3 sequence (whole entry): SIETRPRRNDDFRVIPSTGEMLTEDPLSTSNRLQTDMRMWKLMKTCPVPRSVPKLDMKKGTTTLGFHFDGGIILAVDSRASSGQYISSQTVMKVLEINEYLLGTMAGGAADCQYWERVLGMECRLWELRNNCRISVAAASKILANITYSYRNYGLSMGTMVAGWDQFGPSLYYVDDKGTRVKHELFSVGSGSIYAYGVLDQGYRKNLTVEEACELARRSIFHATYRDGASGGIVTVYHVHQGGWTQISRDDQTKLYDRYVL
Put plainly: Trypanosoma cruzi proteasome chymotrypsin-like activity (TcProtChymo) assay. Also: in the data most compounds retested in dose-response had high values. It counts as functional. The conditions noted are these: 9.37 µM.

The species named for another experiment is Homo sapiens. Nature of the experiment: To identify inhibition of the IFN signalling (Jak-Stat) pathway via expression of an eGFP reporter gene under the control of an IFN-stimulated response element (ISRE) containing MxA promoter. It counts as functional. The conditions noted are these: 30 µM. For orientation: In a reporter assay the amount or activity of a reporter protein is the signal.

The target in experiment [7] is T4, Tyrosyl-tRNA synthetase, putative (Trypanosoma cruzi (strain CL Brener)) (UniProt Q4DSP6).
T4 sequence (whole entry): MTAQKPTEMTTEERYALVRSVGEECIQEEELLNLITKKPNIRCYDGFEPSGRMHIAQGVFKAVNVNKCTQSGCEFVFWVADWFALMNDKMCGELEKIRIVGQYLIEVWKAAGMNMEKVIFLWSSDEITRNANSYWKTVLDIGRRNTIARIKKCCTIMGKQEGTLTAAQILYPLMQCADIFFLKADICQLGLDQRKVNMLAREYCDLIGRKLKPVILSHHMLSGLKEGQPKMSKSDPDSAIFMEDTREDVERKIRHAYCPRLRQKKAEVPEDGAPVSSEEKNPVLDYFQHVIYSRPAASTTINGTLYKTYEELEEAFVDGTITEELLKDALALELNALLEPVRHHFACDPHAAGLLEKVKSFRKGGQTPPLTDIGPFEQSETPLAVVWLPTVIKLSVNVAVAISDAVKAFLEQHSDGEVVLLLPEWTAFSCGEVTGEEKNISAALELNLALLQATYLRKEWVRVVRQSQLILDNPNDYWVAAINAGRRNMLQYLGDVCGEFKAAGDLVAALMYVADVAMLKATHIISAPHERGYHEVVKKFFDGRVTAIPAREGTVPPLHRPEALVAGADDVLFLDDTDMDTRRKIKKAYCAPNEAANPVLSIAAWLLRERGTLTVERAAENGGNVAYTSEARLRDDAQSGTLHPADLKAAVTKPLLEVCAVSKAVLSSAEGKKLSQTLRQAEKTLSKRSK
Put plainly: Trypanosoma cruzi tyrosyl tRNA synthetase (TcYRS) _High Tyrosine SOP. Also: in the data most compounds retested in dose-response had high values. In kind it is functional. The conditions noted are these: 30 µM.

Experiment [8] addresses T4, Tyrosyl-tRNA synthetase, putative (Trypanosoma cruzi (strain CL Brener)). Nature of the experiment: Trypanosoma cruzi tyrosyl tRNA synthetase (TcYRS) SOP. It counts as functional. The conditions noted are these: 30 µM.
Experiment [9] deals with Chromo domain-containing protein 1 (Saccharomyces cerevisiae (strain ATCC 204508 / S288c) (Baker's yeast)) (UniProt P32657). Nature of the experiment: ScCHD-1 Enzyme Inhibition Assay. Also: in the data most compounds retested in dose-response had high values. It counts as functional. The note with it: 30 µM.
Chromo domain-containing protein 1 (Saccharomyces cerevisiae (strain ATCC 204508 / S288c) (Baker's yeast)), sequence (P32657 whole entry, the tested form may be a part): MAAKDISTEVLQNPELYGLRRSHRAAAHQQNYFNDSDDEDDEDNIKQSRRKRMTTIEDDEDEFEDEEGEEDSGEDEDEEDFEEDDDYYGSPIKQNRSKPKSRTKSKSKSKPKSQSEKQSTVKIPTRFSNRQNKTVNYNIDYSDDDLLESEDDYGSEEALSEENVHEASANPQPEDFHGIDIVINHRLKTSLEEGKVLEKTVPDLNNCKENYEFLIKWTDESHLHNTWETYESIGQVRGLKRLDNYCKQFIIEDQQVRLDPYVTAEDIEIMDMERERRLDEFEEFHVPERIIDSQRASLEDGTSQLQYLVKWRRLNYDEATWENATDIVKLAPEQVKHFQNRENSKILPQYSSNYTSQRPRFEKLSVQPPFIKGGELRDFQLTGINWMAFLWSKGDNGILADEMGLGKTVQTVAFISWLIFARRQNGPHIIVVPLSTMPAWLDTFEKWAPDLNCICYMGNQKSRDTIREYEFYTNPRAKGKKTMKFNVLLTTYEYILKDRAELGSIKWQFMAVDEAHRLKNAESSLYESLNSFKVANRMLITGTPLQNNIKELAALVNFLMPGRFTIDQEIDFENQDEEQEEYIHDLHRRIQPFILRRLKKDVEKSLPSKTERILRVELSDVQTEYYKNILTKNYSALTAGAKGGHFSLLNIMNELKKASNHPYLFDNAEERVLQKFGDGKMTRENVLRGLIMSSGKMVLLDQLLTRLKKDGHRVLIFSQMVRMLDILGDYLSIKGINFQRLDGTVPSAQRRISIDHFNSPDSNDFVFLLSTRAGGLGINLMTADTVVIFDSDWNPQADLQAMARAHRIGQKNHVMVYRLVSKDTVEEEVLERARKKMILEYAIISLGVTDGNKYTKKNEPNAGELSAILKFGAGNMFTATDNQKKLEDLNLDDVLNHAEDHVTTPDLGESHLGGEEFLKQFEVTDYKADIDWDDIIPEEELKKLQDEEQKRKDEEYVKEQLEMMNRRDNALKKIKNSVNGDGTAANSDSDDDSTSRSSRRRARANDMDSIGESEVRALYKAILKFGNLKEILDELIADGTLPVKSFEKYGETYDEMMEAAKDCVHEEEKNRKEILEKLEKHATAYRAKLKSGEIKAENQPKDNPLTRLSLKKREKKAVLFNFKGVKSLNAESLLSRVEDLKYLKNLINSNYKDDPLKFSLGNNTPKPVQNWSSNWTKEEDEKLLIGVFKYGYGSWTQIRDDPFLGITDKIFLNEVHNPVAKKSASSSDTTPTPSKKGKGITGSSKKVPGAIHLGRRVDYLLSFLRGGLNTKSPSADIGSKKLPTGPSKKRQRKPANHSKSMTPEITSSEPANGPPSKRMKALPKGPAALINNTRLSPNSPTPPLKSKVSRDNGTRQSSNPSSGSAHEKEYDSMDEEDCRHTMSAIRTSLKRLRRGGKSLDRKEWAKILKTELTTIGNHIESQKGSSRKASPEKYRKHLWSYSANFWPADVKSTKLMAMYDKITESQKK

For some of these results: Potency and affinity values are given separately.

The results in this text go back to ChEMBL document CHEMBL3988442, “University of Dundee, Small-Polar-MMV Screening Library” (2021).

Protein translocase subunit SecA (Escherichia coli (strain K12)), sequence (P10408 whole entry): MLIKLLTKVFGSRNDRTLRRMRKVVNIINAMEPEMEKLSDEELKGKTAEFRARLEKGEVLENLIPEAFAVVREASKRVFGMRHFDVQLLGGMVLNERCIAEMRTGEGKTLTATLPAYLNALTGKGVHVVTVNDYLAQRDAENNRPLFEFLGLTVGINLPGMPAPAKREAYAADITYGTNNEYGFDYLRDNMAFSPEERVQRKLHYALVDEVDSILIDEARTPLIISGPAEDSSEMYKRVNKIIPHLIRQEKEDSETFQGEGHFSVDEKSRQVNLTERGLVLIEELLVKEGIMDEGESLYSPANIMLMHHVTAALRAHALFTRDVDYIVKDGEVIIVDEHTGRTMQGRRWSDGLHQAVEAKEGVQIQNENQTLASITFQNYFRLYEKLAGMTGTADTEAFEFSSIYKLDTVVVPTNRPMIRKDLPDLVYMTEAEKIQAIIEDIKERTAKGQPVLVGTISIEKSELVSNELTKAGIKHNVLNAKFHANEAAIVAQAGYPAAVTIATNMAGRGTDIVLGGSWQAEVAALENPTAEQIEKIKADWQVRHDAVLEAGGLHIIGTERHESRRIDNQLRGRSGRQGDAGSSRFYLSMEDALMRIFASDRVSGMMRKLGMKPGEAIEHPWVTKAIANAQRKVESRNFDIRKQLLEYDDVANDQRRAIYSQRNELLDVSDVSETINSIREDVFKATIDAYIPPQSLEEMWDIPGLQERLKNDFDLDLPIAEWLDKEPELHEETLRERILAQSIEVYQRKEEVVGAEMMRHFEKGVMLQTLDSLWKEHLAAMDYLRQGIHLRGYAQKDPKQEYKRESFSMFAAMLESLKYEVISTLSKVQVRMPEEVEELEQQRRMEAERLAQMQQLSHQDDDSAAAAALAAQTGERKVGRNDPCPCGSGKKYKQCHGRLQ
Sialic acid-binding Ig-like lectin 9 (Homo sapiens), sequence (Q9Y336 whole entry): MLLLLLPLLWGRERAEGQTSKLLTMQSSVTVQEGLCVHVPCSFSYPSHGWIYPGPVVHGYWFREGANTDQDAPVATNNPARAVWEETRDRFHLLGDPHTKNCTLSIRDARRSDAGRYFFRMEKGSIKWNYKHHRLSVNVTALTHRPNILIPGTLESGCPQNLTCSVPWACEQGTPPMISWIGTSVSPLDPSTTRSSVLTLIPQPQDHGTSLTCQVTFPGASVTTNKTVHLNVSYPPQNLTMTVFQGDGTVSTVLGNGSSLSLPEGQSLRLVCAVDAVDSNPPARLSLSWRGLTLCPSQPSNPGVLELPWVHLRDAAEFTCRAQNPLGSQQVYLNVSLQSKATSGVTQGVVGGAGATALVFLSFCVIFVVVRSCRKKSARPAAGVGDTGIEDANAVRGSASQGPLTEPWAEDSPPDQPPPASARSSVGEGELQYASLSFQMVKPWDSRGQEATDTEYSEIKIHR

Take `COc1cccc(CN2CCN(C(=O)CN3CCOCC3)CC2)n1`: the Percent Effect was 0.629% in [1]; -10.5% in experiment [2]; -3.06% in experiment [3]; 3.57% in experiment [4]; 4.76% with Trypanosoma cruzi; 3.6% in experiment [5]. The Percent Effect in experiment [6] worked out at 4.99%; in the experiment listed under Homo sapiens, 7.19%; in experiment [7], 2.46%; in experiment [8] it was 6.17%; in experiment [9] it was 2.89%.
Regarding `COc1ncccc1NC(=O)N(Cc1ccc(C)o1)C1CC1`, the Percent Effect is -4.84% in experiment [1]; 13% in experiment [2]; 6% in experiment [3]; 6.62% in [4]; 8.05% in the experiment on Trypanosoma cruzi; -4.27% in [5]. For the same compound, the Percent Effect is 2.53% in experiment [6]; 56.7% in the experiment listed under Homo sapiens; 6.8% in [7]; 19.5% in experiment [8]; -5.73% in [9].
With `CN(Cc1ccncc1)CC(c1cccs1)N1CCOCC1` (stereo unspecified), the Percent Effect in experiment [1] is -5.66%; in [2], -29.7%; in experiment [3], -4.64%; in experiment [4], 13.6%; in the experiment with Trypanosoma cruzi, 8.63%; in [5], -2.03%. Further, the Percent Effect in [6] is 5.57%; in the experiment filed under Homo sapiens it was 19.6%; in [7] it was 5.94%; in experiment [8], 13.4%; in experiment [9], -2.66%.
With `Cn1cccc1CCC(=O)N1CCC2(CC1)c1ccccc1CC2O` (stereo unspecified), the Percent Effect was 0.249% in experiment [1]; 13% in experiment [2]; -1.66% in experiment [3]; 10.8% in experiment [4]; 4.23% in the experiment on Trypanosoma cruzi; -38.6% in experiment [5]. For the same compound, the Percent Effect in experiment [6] came to 20.6%; in the experiment listed under Homo sapiens, 21.3%; in experiment [7], 11.8%; in experiment [8], 16.1%; in experiment [9], 5.42%.
`CCc1nc(NCCCn2cccn2)c2c(n1)c(C)nn2C`: the Percent Effect in [1] is -3.56%; in [2], 20%; in experiment [3], -0.746%; in experiment [4] it was 2.66%; with Trypanosoma cruzi, 0.197%; in experiment [5], -0.528%. In addition, the Percent Effect in [6] is 17.6%; in the experiment filed under Homo sapiens, 8.9%; in experiment [7], 6.35%; in [8] it was 12.8%; in [9] it was -12.1%.
Take `COCC(=O)N1CCC(c2nc3ccc(-c4ccccc4)cn3n2)CC1`: the Percent Effect in experiment [1] is 1.49%; in [2], -153%; in experiment [3] it was 4.81%; in experiment [4], 3.2%; with Trypanosoma cruzi, -1.19%; in experiment [5], 4.79%. For the same compound, the Percent Effect in experiment [6] was 13.4%; in the experiment filed under Homo sapiens, 15.6%; in experiment [7] it was 0%; in experiment [8], 3.7%; in [9], -1.08%.
Regarding `CCn1ncc2c1C(COC)CN(Cc1ccsc1)C2` (stereo unspecified), the Percent Effect is -3.96% in experiment [1]; 18.9% in experiment [2]; -9.13% in experiment [3]; 5.54% in [4]; 1.47% with Trypanosoma cruzi; 1.24% in [5]. Further, the Percent Effect was 6.95% in [6]; 5.76% in the experiment filed under Homo sapiens; 7.53% in experiment [7]; 16.1% in experiment [8]; -11.9% in [9].
In the case of `Cc1nc2cc(O)nn2c(C)c1CCC(=O)N(C)Cc1cscn1`, the Percent Effect in [1] is -7.5%; in experiment [2] it was 18.4%; in experiment [3], -470%; in experiment [4], -2.99%; in the experiment with Trypanosoma cruzi, 8.08%; in [5], -4.73%. The Percent Effect is 6.42% in [6]; 15.6% in the experiment listed under Homo sapiens; -6.38% in experiment [7]; 5.2% in experiment [8]; -11.6% in [9].
Consider `Cc1ncc2c(n1)CN(Cc1noc(C3CC3)n1)CC2`, for which the Percent Effect was -6.18% in experiment [1]; 15.6% in experiment [2]; -33.1% in [3]; 11.6% in experiment [4]; 5.43% in the experiment with Trypanosoma cruzi; 2.85% in experiment [5]. The Percent Effect was 8.11% in experiment [6]; 2.58% in the experiment filed under Homo sapiens; 6.8% in [7]; 19.5% in [8]; -13.7% in experiment [9].
`Cc1ccc(C(=O)Nc2cc(C(C)C)n[nH]2)cn1`: the Percent Effect in experiment [1] is -6.49%; in experiment [2] it was 5.2%; in experiment [3], 97.8%; in experiment [4], 4.24%; with Trypanosoma cruzi it was -5.06%; in experiment [5] it was 3.56%. The Percent Effect in [6] was 10.3%; in the experiment listed under Homo sapiens it was 75.7%; in experiment [7], 3.88%; in experiment [8] it was 9.76%; in experiment [9], -5.01%.
Consider `Cc1cc(N(C)Cc2cc(C)on2)n2nc(C)c(C)c2n1`, for which the Percent Effect in experiment [1] was 1.74%; in experiment [2], 4.17%; in [3], -0.739%; in experiment [4] it was -6.39%; with Trypanosoma cruzi, -6.71%; in experiment [5], 1.32%. In addition, the Percent Effect was 11.4% in experiment [6]; 10.3% in the experiment listed under Homo sapiens; 2.1% in experiment [7]; 7.69% in experiment [8]; -5.04% in [9].
